Compound activity (PubChem BioAssay)
FBA Mtb inh – Mtb fructose-bisphosphate aldolase inhibition; P9WQA3; purified M. tuberculosis FBA, fluorescence read-out; inhibition, % at 1 µM; 360,000 compounds, 2.3% hits
Target sequence (P9WQA3 whole entry, looked up): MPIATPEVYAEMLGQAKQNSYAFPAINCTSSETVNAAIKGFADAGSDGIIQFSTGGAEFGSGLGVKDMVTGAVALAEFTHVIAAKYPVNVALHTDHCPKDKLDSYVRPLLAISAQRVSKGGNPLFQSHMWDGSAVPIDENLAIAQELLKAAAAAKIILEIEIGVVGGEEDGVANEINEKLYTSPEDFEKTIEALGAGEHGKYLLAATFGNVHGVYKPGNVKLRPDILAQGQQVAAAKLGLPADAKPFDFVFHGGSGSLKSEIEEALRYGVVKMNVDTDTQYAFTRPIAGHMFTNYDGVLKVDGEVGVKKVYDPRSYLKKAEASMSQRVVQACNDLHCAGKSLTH
BJeLR viability – BJeLR cell viability loss; inhibition, % (concentration not given with the values); BJeLR (HRASV12) viability, CellTiter-Glo ATP luminescence, 48 h; 300,000 compounds, 0.17% hits; AID 1554; in the data active means inhibition above about 50%; inconclusive means no clear call, values can overlap the other calls
PfHsp40 yeast – restores yeast growth despite PfHsp40 toxicity | AID 504582 | growth rescue, % at 12.5 µM | S. cerevisiae expressing PfHsp40, growth rescue, ATP luminescence | 340,000 compounds, 0.68% hits; in the data active means growth rescue above about 28%, passing the limit was not always enough; inconclusive means no clear call, values can overlap the other calls;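 further: yeast W303a lacking pdr1 and pdr3 grown in galactose medium; growth measured after three days at 30 °C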
PrPC surface inh – cell surface PrPC inhibition, primary TR-FRET screen; P04156; TR-FRET read-out; inhibition, % at 13.8 µM; 370,000 compounds, 0.43% hits; in the data active means inhibition above about 24%
GDH-TPI counter-1 – inhibits GDH-TPI coupling enzymes, artifact for Mtb FBA screen | AID 588335 | 360,000 compounds, 1.2% hits | GDH-TPI coupled enzyme counterscreen, NADH absorbance | inhibition, % at 4.8 µM; in the data active means inhibition above about 30%
PrP UTR inh – inhibition of PrP 5' UTR reporter expression | cell-based PrP 5' UTR mRNA reporter, plate reader | inhibition, % (concentration not given with the values) | 340,000 compounds, 0.35% hits | AID 488862; in the data active means inhibition above about 52%
Mtb FBA inh conf – Mtb FBA inhibition, confirmed; AID 651616; 5,600 compounds, 78% hits; inhibition, % at 1 µM; purified M. tuberculosis FBA, fluorescence read-out; shares compounds with FBA Mtb inh
GDH-TPI counter-2 – counter-screen for M. tuberculosis FBA inhibitors: GDH-TPI coupled enzyme inhibition; shares compounds with FBA Mtb inh; 5,600 compounds, 81% hits; GDH-TPI coupled enzyme counterscreen, fluorescence; inhibition, % at 1 µM; in the data active means inhibition above about 10%
A number is an active result; n = inactive; u = inconclusive; x = not tested or not shown; + = active, no number. Most compounds without a hit are left out; they make up all but 4.5% or so of the library. Unless noted, no stated cut-off is given here; in the data, active means inhibition above about 27%; inactive means the rest.

SMILES	FBA Mtb inh	BJeLR viability	PfHsp40 yeast	PrPC surface inh	GDH-TPI counter-1	PrP UTR inh	Mtb FBA inh conf	GDH-TPI counter-2
COc1ccccc1/C=C/C=N/NC(=O)Cc1cccn1C	78	n	n	n	51	n	+	+
Cc1cc(OCC(=O)NC(Cc2ccc(Cl)cc2)C(=O)O)c2c(C)c(C)c(=O)oc2c1 (stereo not given)	60.0	n	n	n	n	n	185.7	143.4
COc1ccc(-c2cc(C(=O)N3CCN(S(=O)(=O)c4ccccc4)CC3)[nH]n2)cc1	n	n	n	n	n	n	x	x
CCNC(=S)Nc1ccc2c(c1)c(=O)n(C)n2-c1cc(C)cc(C)c1	n	x	x	n	n	x	x	x
CC(C(=O)Nc1cccc([N+](=O)[O-])c1)N1C(=O)NC2(CCCC2)C1=O (stereo not given)	n	n	n	n	n	n	x	x
CN1CCSc2ccc(C(=O)NCc3ccccc3)cc21	96	n	n	n	n	n	+	167
COc1nc(Cl)cn(-c2ccc(C)cc2)c1=O	n	n	n	n	n	n	x	x
CCO[C@@H]1c2c(ccc3ccc(=O)oc23)OC(C)(C)[C@@H]1O	56.9	x	n	n	n	n	55.9	40.0
COc1ccc2c(C)c(CC(=O)N3C[C@H]4C[C@@H](C3)c3cccc(=O)n3C4)c(=O)oc2c1	111	n	n	n	n	n	146	104
CN1C(=O)c2ccc(NC(=O)CCS(=O)(=O)c3ccccc3)cc2C1=O	35	n	n	n	n	n	83	61
COc1cc(/C=C/C(=O)N2CCN(c3ccccn3)CC2)cc(OC)c1OC	n	n	n	n	n	n	x	x
O=C(N/N=C/C(Br)=C\c1ccccc1)c1n[nH]c2c1CCC2	n	n	n	n	n	n	x	x
COc1cc(OC)cc(-c2c(-c3cccs3)c3cc(-c4ccc(SC)cc4)ccc3n2C)c1	n	x	n	n	n	n	x	x
COCCNc1nc(SC)nc2sc3c(c12)CCN(C)C3	80.3	n	n	n	n	n	196.2	176.6
Cc1onc(-c2ccccc2)c1C(=O)N/N=C/C=C/c1ccccc1	n	n	n	n	n	n	x	x
CCOC(=O)c1c(C)[n+](-c2ccc(C)cc2)c(CC)c2cc(OC)c(OC)cc12	41	n	n	n	n	x	82	57
O=C(NCCCO)c1ccc2[nH]c3ccccc3c2c1	35.6	n	n	n	n	n	125.0	90.8
Cc1occc1-c1nnc(SCC(=O)Nc2ccncc2)n1-c1ccccc1	x	x	x	n	x	x	x	x
Cc1ccc(C(=O)/C=C/Nc2ccccc2C(N)=O)o1	31.8	n	n	n	n	n	41.5	23.8
CSc1nc2c(=O)[nH]cnc2s1	x	x	x	n	x	x	x	x
O=C(c1sccc1-c1ccccc1)N1CCN(S(=O)(=O)c2ccccc2F)CC1	n	n	n	n	n	n	x	x
CN(Cc1cccc(F)c1)C(=O)C1CC(=O)N(c2ccc3c(c2)OCCO3)C1 (stereo not given)	35.1	x	n	n	n	n	+	+
Cc1c(O)ccc2c(CN3CCN(CCO)CC3)cc(=O)oc12	74.5	n	n	n	n	n	69.0	62.7
COc1ccc(CNCC#Cc2cccnc2)c(OC)c1	x	x	x	n	x	x	x	x
Cn1c(=O)c2cc(NC(=O)NCCc3cccs3)ccc2n1C/C=C/c1ccccc1	65.3	x	x	x	n	x	n	n
SMILES	FBA Mtb inh	BJeLR viability	PfHsp40 yeast	PrPC surface inh	GDH-TPI counter-1	PrP UTR inh	Mtb FBA inh conf	GDH-TPI counter-2
CC(C)c1cc(C(C)C)c(S(=O)(=O)N2CCC(c3cn4ccccc4n3)CC2)c(C(C)C)c1	x	x	x	n	x	x	x	x
CC(=O)N(C)c1ccc(NC(=S)Nc2cccc3ccccc23)cc1	n	n	n	n	n	n	x	x
COC(=O)N1CCC[C@H]1c1cccc2[nH]cc(C)c12	x	x	x	n	x	x	x	x
Cc1cc(N2CCC(N(C)C3CCCC3)CC2)nc2cc(O)ccc12	28	n	n	n	n	n	91	73
C=COCCCNc1ncnc2sc(-c3ccccc3)cc12	38.1	n	n	n	n	n	51.4	40.1
COc1cccc(-c2c(C(=O)N/N=C/c3ccsc3)nnn2-c2nonc2N)c1	n	n	n	n	n	n	x	x
Cc1sc2ncnc(N3CCN(C(=O)c4ccco4)CC3)c2c1C	n	n	n	n	n	n	x	x
O=C(Cc1cc(=O)oc2cc(O)ccc12)N[C@@H](Cc1c[nH]c2ccccc12)C(=O)O	37.1	n	n	n	n	n	+	160.9
COc1c(-c2ccc(O)cc2)oc2cc(O)cc(O)c2c1=O	n	x	n	n	n	n	x	x
O=C(Nc1nccs1)c1ccccc1N=Cc1ccccc1	87.5	n	n	n	n	n	n	n
O=C(O)COc1ccc2c(c1)O/C(=C\c1ccco1)C2=O	n	n	n	n	n	n	x	x
CCC1(c2ccc(F)cc2)NC(=O)N(CC(=O)N2CC(=O)Nc3ccccc32)C1=O (stereo not given)	29	n	n	n	n	n	163	116
COCCCNC(=O)c1cn(CCOC)c(=O)c2c1c1ccccc1n2C	37.1	n	n	n	n	n	89.8	96.5
Cc1csc2ncc(C(=O)NCc3ccccc3Cl)c(=O)n12	49	n	n	n	n	n	107	112
CC(C)Nc1nc(-c2ccccc2CO)c2sccc2n1	74	x	x	n	n	x	77	58
Cc1ccc(CN2CCSc3ccc(C(=O)NC4CCN(Cc5ccccc5)CC4)cc32)cc1	n	n	n	n	n	n	x	x
COc1ccc(-c2c[n+]3c4n2CCCCC4=C(c2ccc(Br)cc2)C3)cc1	75	n	n	n	n	n	136	105
CCC(C)NC(=O)CCc1c(C)nc2c(c(C)nn2-c2ccccc2)c1C (stereo not given)	44.4	n	n	n	n	n	50.5	33.9
COC(CNC(=O)[C@H](Cc1ccccc1)NC(C)(C)C(=O)NC1CCCCC1)OC	x	x	x	n	x	x	x	x
O=[N+]([O-])c1ccc2c(c1Nc1ccccc1Cl)=NC1(CCCCC1)N=2	n	n	x	n	n	x	x	x
COC(=O)[C@]1(C)N[C@H](c2ccc(-c3cccc(Cl)c3)c(OC)c2)[C@@H]2C(=O)N(C)C(=O)[C@@H]21	38	x	n	n	n	n	47	41
COc1ccc(NC(=O)C2(C)Cc3c(-c4cccc(C(N)=O)c4)ccnc3O2)cc1OC (stereo not given)	n	x	x	n	n	x	x	x
CCC(=O)c1ccc2ncccc2c1	n	n	n	n	n	n	x	x
CCn1c(=O)c2cc(C(=O)N3CCCC3)sc2c2ccccc21	x	n	x	x	x	x	x	x
